Data as given in PubChem BioAssay (NCI).
The panel holds about 79,000 compounds, 15% with a hit somewhere; the sample as a whole holds those more often. Active and inactive are the calls of the source. Rule as the data show it: active = growth inhibition above about 70%; inactive = the rest.

How the values were obtained:
[1] = NCI Yeast Anticancer Drug Screen. Data for the rad52 strain (AID 147);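 also: 0% = growth of vehicle-treated control cultures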; conditions: S. cerevisiae rad52 mutant growth inhibition, stronger effect = higher value
Method in brief: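 DNA repair-defective yeast; compound exposure; growth scored against vehicle controls.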

[2] = NCI Yeast Anticancer Drug Screen. Data for the wt1 strain (AID 149);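 also: 0% = growth of vehicle-treated wt1 cultures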; conditions: S. cerevisiae wt1 strain (SPY 50644) growth inhibition, stronger effect = higher value
Method in brief: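 wt1 yeast, compound-treated; % growth inhibition vs vehicle control.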

[3] = NCI Yeast Anticancer Drug Screen. Data for the mgt1 strain (AID 153); conditions: S. cerevisiae mgt1 mutant growth inhibition, stronger effect = higher value
Method in brief: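 Growth inhibition relative to vehicle controls was scored for the mgt1 yeast strain after compound exposure.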

[4] = NCI Yeast Anticancer Drug Screen. Data for the rad50 strain (AID 155);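 also: 0% = growth of vehicle-only cultures of the same strain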; conditions: S. cerevisiae rad50 strain growth inhibition, stronger effect = higher value
Method in brief: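 Genetically altered yeast (DNA repair pathway); compound treatment; growth inhibition vs vehicle ctrl.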

[5] = NCI Yeast Anticancer Drug Screen. Data for the mec2-1 strain (AID 157); conditions: S. cerevisiae mec2-1 strain, stronger effect = higher value
Method in brief: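 Growth inhibition is read against vehicle-treated controls after compound exposure of the mec2-1 yeast strain, which is defective in DNA damage repair or cell cycle control.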

[6] = NCI Yeast Anticancer Drug Screen. Data for the rad14 strain (AID 159);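 also: 0% = growth of vehicle-treated control cultures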; conditions: S. cerevisiae rad14 strain growth inhibition, stronger effect = higher value
Method in brief: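 Test compounds were applied to a repair-deficient yeast strain. Its growth was then compared with that of cultures given vehicle alone, and inhibition was expressed relative to those controls.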

[7] = NCI Yeast Anticancer Drug Screen. Data for the sgs1 mgt1 strain (AID 161);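 also: 0% = growth of cultures given vehicle only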; conditions: S. cerevisiae sgs1 mgt1 strain, stronger effect = higher value
Method in brief: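 Yeast cells carrying a defined DNA-repair defect were exposed to test compounds. Growth inhibition was measured relative to vehicle-treated controls.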

[8] = NCI Yeast Anticancer Drug Screen. Data for the CLN2oe strain (AID 163);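 also: 0% = growth of vehicle-only control cultures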; conditions: S. cerevisiae CLN2oe strain, stronger effect = higher value
Method in brief: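 Compound-treated yeast; growth vs vehicle ctrl = % inhibition. Genetically altered strain (cell-cycle control).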

[9] = NCI Yeast Anticancer Drug Screen. Data for the bub3 strain (AID 167); conditions: S. cerevisiae bub3 mutant strain, stronger effect = higher value
Method in brief: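 Yeast carrying a defined mutation is treated with each compound, and growth is compared with that of vehicle-exposed cells to give inhibition.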

[10] = NCI Yeast Anticancer Drug Screen. Data for the wt2 strain (AID 169);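 also: 0% = growth of vehicle-treated yeast cultures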; conditions: S. cerevisiae wt2 strain growth inhibition, stronger effect = higher value
Method in brief: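 Compound exposure of yeast; growth compared with vehicle controls; inhibition reported.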

[11] = NCI Yeast Anticancer Drug Screen. Data for the mlh1 strain (AID 171);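 also: 0% = growth of vehicle-treated control cultures of the same strain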; conditions: S. cerevisiae mlh1 strain growth inhibition, stronger effect = higher value
Method in brief: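 Compounds are applied to a genetically altered yeast strain, and its growth is compared with that of vehicle-treated cultures to give percent inhibition.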

[12] = NCI Yeast Anticancer Drug Screen. Data for the sgs1 strain (AID 173);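 also: 0% = growth of vehicle-only control cultures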; conditions: S. cerevisiae sgs1 mutant, stronger effect = higher value
Method in brief: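 Compounds applied to genetically altered yeast; growth compared with vehicle-treated cultures to give % inhibition.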

[13] = NCI Yeast Anticancer Drug Screen. Data for the mlh1 rad18 strain (AID 175); conditions: S. cerevisiae mlh1 rad18 strain growth inhibition, stronger effect = higher value
Method in brief: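 Cells of a genetically altered yeast strain, deficient in DNA damage repair, were treated with compound. Their growth was then compared with that of vehicle-treated cultures to give inhibition.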

[14] = NCI Yeast Anticancer Drug Screen. Data for the rad18 strain (AID 177); conditions: S. cerevisiae rad18 mutant growth inhibition, stronger effect = higher value
Method in brief: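 Compounds are applied to a repair-deficient yeast strain, and growth is compared with that of vehicle-treated cultures to give percent inhibition.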

[15] = NCI Yeast Anticancer Drug Screen. Data for the rad50EPP+ strain (AID 151);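 also: 0% = growth of vehicle-treated control cultures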; conditions: S. cerevisiae rad50 mutant strain, stronger effect = higher value
Method in brief: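 rad50EPP+ yeast treated with test compounds. Readout: growth vs vehicle control.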

[16] = NCI Yeast Anticancer Drug Screen. Data for the cln2 rad14 strain (AID 165);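 also: 0% = growth equal to vehicle treated cultures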; conditions: S. cerevisiae cln2 rad14 strain, stronger effect = higher value
Method in brief: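 Growth inhibition, relative to vehicle-treated controls, is the read-out. The test organism is a yeast strain with defined genetic alterations, cln2 rad14.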

[17] = at 5.0 µM (retest, dose inferred, filed as 0.5)
[18] = at 50.0 µM (retest, dose inferred, filed as 5.0)

Measured: growth inhibition

CCC(=O)Oc1ccc(/C=N/NC(N)=S)nc1
inactive: [1]; at 1.2 µM -6% | [1]; at 3.7 µM -11% | [1]; at 11.0 µM 4% | [1]; at 33.0 µM 13% | [1]; at 100.0 µM 18% | [2]; at 1.2 µM 0% | [2]; at 3.7 µM 7% | [2]; at 11.0 µM 7% | [2]; at 33.0 µM 13% | [2]; at 100.0 µM 19% | [3]; at 1.2 µM -1% | [3]; at 3.7 µM -3% | [3]; at 11.0 µM -2% | [3]; at 33.0 µM -5% | [3]; at 100.0 µM -4% | [4]; at 1.2 µM -7% | [4]; at 3.7 µM -11% | [4]; [17] -6% | [4]; at 11.0 µM -12% | [4]; at 33.0 µM 3% | [4]; [18] 6% | [4]; at 50.0 µM 22.4% | [4]; at 100.0 µM 21% | [5]; at 1.2 µM -2% | [5]; at 3.7 µM 0% | [5]; [17] 0% | [5]; at 11.0 µM 0% | [5]; at 33.0 µM 37% | [6]; at 1.2 µM 1% | [6]; at 3.7 µM 1% | [6]; at 11.0 µM 3% | [6]; at 33.0 µM 10% | [6]; at 100.0 µM 12% | [7]; [17] 0% | [7]; [18] 32% | [7]; at 50.0 µM 39% | [8]; at 1.2 µM -5% | [8]; at 3.7 µM -8% | [8]; at 11.0 µM -11% | [8]; at 33.0 µM -11% | [8]; at 100.0 µM -9% | [9]; at 1.2 µM -7% | [9]; at 3.7 µM -4% | [9]; [17] -8% | [9]; at 11.0 µM -15% | [9]; at 33.0 µM -18% | [9]; [18] -13% | [9]; at 50.0 µM 17.1% | [9]; at 100.0 µM -15% | [10]; at 1.2 µM 2% | [10]; at 3.7 µM 7% | [10]; at 11.0 µM 16% | [10]; at 33.0 µM 35% | [10]; at 100.0 µM 34% | [11]; at 1.2 µM -8% | [11]; at 3.7 µM -3% | [11]; at 11.0 µM -6% | [11]; at 33.0 µM -8% | [11]; at 100.0 µM 3% | [12]; at 1.2 µM -16% | [12]; at 3.7 µM -11% | [12]; at 11.0 µM -2% | [12]; at 33.0 µM 9% | [12]; at 100.0 µM 11% | [13]; [17] -2% | [13]; [18] 19% | [13]; at 50.0 µM 26.1% | [14]; at 1.2 µM -4% | [14]; at 3.7 µM 1% | [14]; at 11.0 µM -3% | [14]; at 33.0 µM -8% | [14]; at 100.0 µM -5%
active: [5]; [18] 95% | [5]; at 50.0 µM 87.4% | [5]; at 100.0 µM 91%

CC1=CC2C(C(C)C)CC1C1C(=O)OC(=O)C21 (stereo not drawn)
active: [1]; at 100.0 µM 71% | [4]; [18] 83% | [4]; at 50.0 µM 86.7% | [4]; at 100.0 µM 81% | [5]; [18] 86% | [5]; at 50.0 µM 76.5% | [9]; at 50.0 µM 70.8% | [10]; at 100.0 µM 86% | [12]; at 100.0 µM 88% | [13]; [18] 77% | [13]; at 50.0 µM 76.4%
inactive: [1]; at 1.2 µM -12% | [1]; at 3.7 µM -14% | [1]; at 11.0 µM -2% | [1]; at 33.0 µM 20% | [2]; at 1.2 µM -5% | [2]; at 3.7 µM 0% | [2]; at 11.0 µM 6% | [2]; at 33.0 µM 13% | [2]; at 100.0 µM 51% | [15]; at 1.2 µM -8% | [15]; at 3.7 µM -20% | [15]; at 11.0 µM 10% | [15]; at 33.0 µM 33% | [15]; at 100.0 µM 49% | [4]; at 1.2 µM -13% | [4]; at 3.7 µM -16% | [4]; [17] -127% | [4]; at 11.0 µM -12% | [4]; at 33.0 µM 24% | [5]; at 1.2 µM -1% | [5]; at 3.7 µM 0% | [5]; [17] -42% | [5]; at 11.0 µM -2% | [5]; at 33.0 µM 2% | [5]; at 100.0 µM 37% | [7]; [17] -60% | [7]; [18] 25% | [7]; at 50.0 µM 13.6% | [8]; at 1.2 µM -7% | [8]; at 3.7 µM -11% | [8]; at 11.0 µM -10% | [8]; at 33.0 µM -9% | [8]; at 100.0 µM 16% | [16]; [17] -53% | [16]; [18] 47% | [16]; at 50.0 µM 13.4% | [9]; at 1.2 µM -6% | [9]; at 3.7 µM -6% | [9]; [17] -71% | [9]; at 11.0 µM -9% | [9]; at 33.0 µM -6% | [9]; [18] 66% | [9]; at 100.0 µM 50% | [10]; at 1.2 µM -8% | [10]; at 3.7 µM -2% | [10]; at 11.0 µM 11% | [10]; at 33.0 µM 36% | [11]; at 1.2 µM -16% | [11]; at 3.7 µM -7% | [11]; at 11.0 µM -6% | [11]; at 33.0 µM 10% | [11]; at 100.0 µM 56% | [12]; at 1.2 µM -14% | [12]; at 3.7 µM -10% | [12]; at 11.0 µM 7% | [12]; at 33.0 µM 27% | [13]; [17] -140% | [14]; at 1.2 µM -9% | [14]; at 3.7 µM -6% | [14]; at 11.0 µM -6% | [14]; at 33.0 µM 3% | [14]; at 100.0 µM 69%
